How the values were obtained:
Assay in all cases: log2 ratio of Biotin-Ahx-Ub-VS probe labelling (fragment/DMSO); higher = less target engagement (more negative = stronger competition), active = hit call of the paper (q ≤ 0.05, log2 ratio ≤ -1)
Details in all cases: compound concentration: 200 uM; treatment time: 3 h
OTUD6B = biological target: T1, OTUD6B (UniProt Q8N6M0)
T1 sequence (whole entry): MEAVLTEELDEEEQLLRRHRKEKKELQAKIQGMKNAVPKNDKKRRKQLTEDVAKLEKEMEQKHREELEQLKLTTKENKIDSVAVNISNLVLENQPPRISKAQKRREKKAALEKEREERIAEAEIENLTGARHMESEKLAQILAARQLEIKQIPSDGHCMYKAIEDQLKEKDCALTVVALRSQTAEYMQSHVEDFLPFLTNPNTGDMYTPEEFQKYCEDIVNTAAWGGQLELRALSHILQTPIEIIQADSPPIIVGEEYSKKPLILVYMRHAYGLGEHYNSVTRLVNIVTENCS
Summary of the method: (§1)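 Fragment (200 µM) or vehicle was incubated for 3 h with triplicate HEK293T lysate samples of 495 µg, which were then treated with Biotin-Ahx-Ub-VS at 0.5 µM final for 1 h. Labelled DUBs were enriched on NeutrAvidin, digested with LysC and trypsin, and analysed by diaPASEF LC-MS/MS. Values are average log2 fragment/vehicle ratios from an unpaired t-test on global-median-normalised Spectronaut label-free quantities, using proteins with ≥2 unique peptides.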

OTUD7B = biological target: T2, OTUD7B (UniProt Q6GQQ9)
T2 sequence (whole entry): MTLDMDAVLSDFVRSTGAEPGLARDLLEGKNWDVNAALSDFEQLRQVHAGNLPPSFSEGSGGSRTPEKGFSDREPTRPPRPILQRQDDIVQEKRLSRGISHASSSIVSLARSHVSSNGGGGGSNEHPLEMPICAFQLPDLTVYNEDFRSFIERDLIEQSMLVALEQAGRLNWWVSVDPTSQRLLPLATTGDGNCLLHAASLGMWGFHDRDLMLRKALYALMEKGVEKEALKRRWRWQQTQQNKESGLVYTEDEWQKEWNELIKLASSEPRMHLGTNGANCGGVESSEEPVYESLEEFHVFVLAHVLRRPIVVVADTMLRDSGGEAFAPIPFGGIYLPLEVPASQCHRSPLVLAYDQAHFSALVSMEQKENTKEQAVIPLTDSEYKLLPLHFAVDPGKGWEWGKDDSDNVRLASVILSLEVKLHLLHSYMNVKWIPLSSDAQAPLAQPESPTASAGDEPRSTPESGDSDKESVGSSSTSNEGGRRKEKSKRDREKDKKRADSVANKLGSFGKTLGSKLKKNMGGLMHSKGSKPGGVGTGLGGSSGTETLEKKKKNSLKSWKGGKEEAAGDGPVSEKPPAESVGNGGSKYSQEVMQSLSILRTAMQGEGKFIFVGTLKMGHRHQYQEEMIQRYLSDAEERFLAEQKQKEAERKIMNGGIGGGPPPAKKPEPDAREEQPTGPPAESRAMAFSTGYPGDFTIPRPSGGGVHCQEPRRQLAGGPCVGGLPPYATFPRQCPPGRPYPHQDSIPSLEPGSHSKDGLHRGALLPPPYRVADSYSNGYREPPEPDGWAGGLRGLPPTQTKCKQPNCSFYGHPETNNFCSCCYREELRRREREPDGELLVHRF
Summary of the method: as §1

PRPF8 = PRPF8 (UniProt Q6P2Q9)
Summary of the method: as §1

PSMD7 = biological target: T3, PSMD7 (UniProt P51665)
T3 sequence (whole entry): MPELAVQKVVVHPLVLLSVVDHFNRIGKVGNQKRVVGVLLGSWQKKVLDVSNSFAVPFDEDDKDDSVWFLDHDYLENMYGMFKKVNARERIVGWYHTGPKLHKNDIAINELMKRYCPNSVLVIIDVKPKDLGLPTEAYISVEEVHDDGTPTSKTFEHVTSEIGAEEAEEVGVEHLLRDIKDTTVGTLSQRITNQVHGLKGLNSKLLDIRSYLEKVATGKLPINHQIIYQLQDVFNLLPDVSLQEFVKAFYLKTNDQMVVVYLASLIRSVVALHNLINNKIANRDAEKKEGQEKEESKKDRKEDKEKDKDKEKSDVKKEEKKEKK
Summary of the method: as §1

UCHL1 = UCHL1 (UniProt P09936)
Summary of the method: as §1

UCHL3 = biological target: T4, UCHL3 (UniProt P15374)
T4 sequence (whole entry): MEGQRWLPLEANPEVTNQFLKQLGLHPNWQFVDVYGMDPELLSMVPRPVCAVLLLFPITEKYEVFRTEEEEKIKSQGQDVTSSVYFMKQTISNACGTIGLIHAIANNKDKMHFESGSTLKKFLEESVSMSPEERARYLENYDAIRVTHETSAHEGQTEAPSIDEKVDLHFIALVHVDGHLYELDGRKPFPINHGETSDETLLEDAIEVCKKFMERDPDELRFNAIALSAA
Summary of the method: as §1

UCHL5 = biological target: T5, UCHL5 (UniProt Q9Y5K5)
T5 sequence (whole entry): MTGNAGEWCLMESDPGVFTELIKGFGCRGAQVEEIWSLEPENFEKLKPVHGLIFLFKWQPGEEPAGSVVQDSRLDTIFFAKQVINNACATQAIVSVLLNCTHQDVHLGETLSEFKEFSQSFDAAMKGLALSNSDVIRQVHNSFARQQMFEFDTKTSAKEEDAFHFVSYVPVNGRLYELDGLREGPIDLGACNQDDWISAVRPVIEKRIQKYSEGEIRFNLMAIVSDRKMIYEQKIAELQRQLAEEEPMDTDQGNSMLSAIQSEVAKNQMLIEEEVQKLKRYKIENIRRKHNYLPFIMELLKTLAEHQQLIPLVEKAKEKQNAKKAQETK
Summary of the method: as §1

USP10 = USP10 (UniProt Q14694)
Summary of the method: as §1

USP15 = biological target: T6, USP15 (UniProt Q9Y4E8)
T6 sequence (whole entry): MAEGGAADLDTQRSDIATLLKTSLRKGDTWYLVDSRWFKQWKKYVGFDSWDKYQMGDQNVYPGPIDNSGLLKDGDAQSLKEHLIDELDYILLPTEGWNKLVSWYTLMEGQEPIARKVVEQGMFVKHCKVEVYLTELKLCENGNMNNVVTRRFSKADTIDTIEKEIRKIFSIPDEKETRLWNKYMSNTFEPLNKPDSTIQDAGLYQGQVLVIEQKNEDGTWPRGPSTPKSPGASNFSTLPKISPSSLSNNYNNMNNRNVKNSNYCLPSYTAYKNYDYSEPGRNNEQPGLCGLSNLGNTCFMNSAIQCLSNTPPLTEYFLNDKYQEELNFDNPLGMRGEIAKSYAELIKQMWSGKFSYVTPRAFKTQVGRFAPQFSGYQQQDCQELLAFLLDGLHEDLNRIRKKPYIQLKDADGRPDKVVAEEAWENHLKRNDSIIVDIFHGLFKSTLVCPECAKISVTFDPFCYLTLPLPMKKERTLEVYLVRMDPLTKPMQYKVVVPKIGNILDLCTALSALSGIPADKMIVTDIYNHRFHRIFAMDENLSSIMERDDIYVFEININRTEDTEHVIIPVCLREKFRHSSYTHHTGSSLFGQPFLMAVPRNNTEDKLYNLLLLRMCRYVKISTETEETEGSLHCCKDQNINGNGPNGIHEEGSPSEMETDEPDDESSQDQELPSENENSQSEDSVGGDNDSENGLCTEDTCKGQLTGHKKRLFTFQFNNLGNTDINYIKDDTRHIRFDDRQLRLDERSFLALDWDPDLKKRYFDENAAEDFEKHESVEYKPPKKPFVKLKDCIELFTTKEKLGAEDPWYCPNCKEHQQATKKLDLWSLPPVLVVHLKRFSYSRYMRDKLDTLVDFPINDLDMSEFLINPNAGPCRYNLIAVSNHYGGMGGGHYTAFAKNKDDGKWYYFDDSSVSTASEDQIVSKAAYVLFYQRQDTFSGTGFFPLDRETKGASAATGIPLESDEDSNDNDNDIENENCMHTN
Summary of the method: as §1

USP16 = USP16 (UniProt Q9Y5T5)
Summary of the method: as §1

Measured: log2 ratio of Biotin-Ahx-Ub-VS probe labelling

Sequence of USP10 (Q14694 whole entry): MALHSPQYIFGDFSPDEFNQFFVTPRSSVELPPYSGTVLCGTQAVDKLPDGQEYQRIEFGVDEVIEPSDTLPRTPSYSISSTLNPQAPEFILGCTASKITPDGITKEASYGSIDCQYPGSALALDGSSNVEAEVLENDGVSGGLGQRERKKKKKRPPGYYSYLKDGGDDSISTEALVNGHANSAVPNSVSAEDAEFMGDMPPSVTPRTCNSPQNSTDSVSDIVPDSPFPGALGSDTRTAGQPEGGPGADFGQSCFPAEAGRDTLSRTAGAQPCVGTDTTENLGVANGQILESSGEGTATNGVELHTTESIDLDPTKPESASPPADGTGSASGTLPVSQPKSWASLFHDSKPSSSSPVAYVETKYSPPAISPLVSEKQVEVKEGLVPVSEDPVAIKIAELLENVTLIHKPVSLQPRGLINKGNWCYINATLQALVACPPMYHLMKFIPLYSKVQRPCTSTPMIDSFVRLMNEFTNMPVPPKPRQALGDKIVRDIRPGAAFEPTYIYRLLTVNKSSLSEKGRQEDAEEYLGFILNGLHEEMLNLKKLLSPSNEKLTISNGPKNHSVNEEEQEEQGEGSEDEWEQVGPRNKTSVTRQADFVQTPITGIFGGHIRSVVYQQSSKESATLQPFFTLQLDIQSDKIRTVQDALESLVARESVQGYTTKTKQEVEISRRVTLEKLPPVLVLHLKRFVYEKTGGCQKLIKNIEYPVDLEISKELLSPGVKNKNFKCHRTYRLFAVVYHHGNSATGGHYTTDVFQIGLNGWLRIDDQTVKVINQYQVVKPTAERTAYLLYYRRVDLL
Sequence of UCHL1 (P09936 whole entry, looked up): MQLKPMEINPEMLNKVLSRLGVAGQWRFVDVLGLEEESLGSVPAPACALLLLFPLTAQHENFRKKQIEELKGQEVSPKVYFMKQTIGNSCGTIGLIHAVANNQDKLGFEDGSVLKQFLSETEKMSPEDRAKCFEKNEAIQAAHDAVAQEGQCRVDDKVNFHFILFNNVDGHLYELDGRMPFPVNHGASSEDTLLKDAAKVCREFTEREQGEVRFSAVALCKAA
Sequence of USP16 (Q9Y5T5 whole entry, looked up): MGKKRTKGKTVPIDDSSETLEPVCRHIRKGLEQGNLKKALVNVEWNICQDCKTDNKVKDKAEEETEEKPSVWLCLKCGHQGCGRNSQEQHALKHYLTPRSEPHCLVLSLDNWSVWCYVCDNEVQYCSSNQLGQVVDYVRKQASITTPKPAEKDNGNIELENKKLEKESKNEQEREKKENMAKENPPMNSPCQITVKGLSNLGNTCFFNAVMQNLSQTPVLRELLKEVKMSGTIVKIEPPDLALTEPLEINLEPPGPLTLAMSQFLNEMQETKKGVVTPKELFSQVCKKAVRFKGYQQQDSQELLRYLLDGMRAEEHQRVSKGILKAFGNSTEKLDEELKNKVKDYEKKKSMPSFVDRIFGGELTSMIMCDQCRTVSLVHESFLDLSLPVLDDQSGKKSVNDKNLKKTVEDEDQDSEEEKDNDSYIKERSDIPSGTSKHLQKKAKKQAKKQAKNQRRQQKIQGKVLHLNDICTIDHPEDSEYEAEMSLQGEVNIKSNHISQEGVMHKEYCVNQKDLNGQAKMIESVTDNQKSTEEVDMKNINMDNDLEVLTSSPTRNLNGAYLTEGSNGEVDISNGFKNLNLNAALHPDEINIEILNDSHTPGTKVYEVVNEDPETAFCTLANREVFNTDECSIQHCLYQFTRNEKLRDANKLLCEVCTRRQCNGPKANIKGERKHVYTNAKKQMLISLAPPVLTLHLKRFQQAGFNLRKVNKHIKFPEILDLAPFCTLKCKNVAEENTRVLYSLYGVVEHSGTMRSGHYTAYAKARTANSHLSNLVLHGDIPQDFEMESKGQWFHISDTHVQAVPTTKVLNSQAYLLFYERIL

O=C(CCl)Nc1ccc(F)cc1F
inactive: OTUD6B -0.161 | OTUD7B -0.881 | PRPF8 -0.105 | PSMD7 -0.179 | UCHL3 0.078 | UCHL5 -0.242 | USP10 -0.129 | USP15 -0.34 | USP16 0.0073
active: UCHL1 -1.47

From the supplement of paper PMC11732987, “Enantioselective OTUD7B fragment discovery through chemoproteomics screening and high-throughput optimisation” (Communications Chemistry, 2025)
